D2 PAM-1 – positive allosteric modulators of human D2 dopamine receptor; P14416; DiscoveRx D2 beta-arrestin cells, luminescence, 90 min; 100% = 57 uM dopamine signal; potentiation, % (no concentration beside the values); hit rate 0.23% among 360,000; AID 624464; in the data active means potentiation above about 50%; inconclusive means mostly about 30% to 49%
Target sequence (P14416 whole entry, looked up): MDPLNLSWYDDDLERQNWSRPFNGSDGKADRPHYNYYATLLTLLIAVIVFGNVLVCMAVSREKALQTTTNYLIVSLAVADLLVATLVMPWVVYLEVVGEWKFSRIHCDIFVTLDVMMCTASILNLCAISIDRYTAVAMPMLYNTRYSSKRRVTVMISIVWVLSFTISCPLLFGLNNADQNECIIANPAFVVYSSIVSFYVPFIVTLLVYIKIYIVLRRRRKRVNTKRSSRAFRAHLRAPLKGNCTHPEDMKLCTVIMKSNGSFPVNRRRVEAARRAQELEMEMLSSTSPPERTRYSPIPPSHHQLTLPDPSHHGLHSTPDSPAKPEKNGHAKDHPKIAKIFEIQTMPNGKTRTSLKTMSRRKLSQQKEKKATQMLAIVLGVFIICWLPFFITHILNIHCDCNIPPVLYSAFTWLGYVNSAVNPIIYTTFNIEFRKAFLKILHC
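PathHunter beta-arrestin assay in DiscoveRx D2 cells. Compounds were added with an EC20 of dopamine (50 nM final) for 90 min at 37 deg C. Luminescence was read 1 h after detection reagent, with 57 uM dopamine as the EC100 control.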
D2 ag-1 – activates the human D2 dopamine receptor | P14416 | DiscoveRx PathHunter D2 beta-arrestin, luminescence, 90 min; 100% = 57 uM dopamine signal | activation, % (concentration not given with the values) | hit rate 0.084% among 360,000 | AID 624465; in the data active means activation above about 40%; inconclusive means between about 15% and that limit
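DiscoveRx PathHunter D2 beta-arrestin cells (2,100/well) attached overnight, then compound-stimulated 90 min at 37 C in HBSS/10 mM HEPES/0.1% Tween-20 buffer; beta-galactosidase complementation read by luminescence after 1 h at ambient temperature. Dopamine 57 uM final (EC100) as control.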
D2 ag-2 – agonists of human D2 dopamine receptor; P14416; HEK293 T-REx D2 cells, calcium flux agonist mode; activation, % at 2 µM; hit rate 0.53% among 340,000; AID 485358;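 active means activation over 3 SD above normal in the single-dose calcium agonist read, cut at about 30% in these data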; further: 0% is about no effect
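Agonism scored from kinetic calcium signal (1 read/sec, 180 s) following compound pin transfer, after a 10 s baseline. Cells: HEK293 Trex line expressing inducible D2 receptor coupled to calcium, dye-loaded after overnight culture at 30 C.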
D2 antagonist – antagonists of human D2 dopamine receptor; HEK293 TREx D2 cells, calcium flux, dopamine EC80; inhibition, % at 10 µM; hit rate 2% among 340,000; in the data active means inhibition above about 30%; inactive means below that, where a call was filed; further: 0% is about no effect
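Tetracycline-induced HEK293 T-REx cells expressing D2 force-coupled to calcium signalling were dye-loaded, exposed to compound for 180 s, then challenged with an EC80 of dopamine; calcium flux was followed kinetically for a further 180 s.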
D2 PAM-2 – positive allosteric modulators of human D2 dopamine receptor | P14416 | HEK293 T-REx D2, calcium flux, EC20 dopamine potentiation | potentiation, % at 10 µM | hit rate 0.34% among 340,000 | AID 485347;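 active means potentiation over 3 SD above the plate norm, cut at about 30% in these data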; further: 0% is about no effect
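Tetracycline-induced HEK293 T-REx cells force-coupled to calcium signalling expressed D2; compounds were pin-added after a 10 s baseline, read kinetically 180 s, then an EC20 dopamine challenge followed with a further 180 s calcium read.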
LDHA inh – LDHA (human) enzyme inhibition | P00338 | purified LDHA, NADH/diaphorase-resazurin fluorescence; stronger effect = lower value | activity change, % (values are at about 110 or 230 µM) | hit rate 0.15% among 480,000 | AID 1347041; in the data active means activity change below about -30%; inconclusive means mostly about -25% to -30%;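 further: plate controls were DMSO wells for no effect and wells without enzyme for full effect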
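Remaining NADH was detected by diaphorase (0.133 mg/mL) converting 37 µM resazurin to fluorescent resorufin, read at 0 and 20 minutes. The preceding 5-minute room-temperature reaction used 2 nM LDHA, 0.2 mM sodium pyruvate and 0.06 mM NADH at pH 7.4.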
Numbers without * were called inactive; ? = inconclusive; / = no result given. An excerpt weighted towards active compounds, which were near 2.1% of everything screened.

SMILES	D2 PAM-1	D2 ag-1	D2 ag-2	D2 antagonist	D2 PAM-2	LDHA inh
CN1C(=O)CN=C(c2ccc(Cl)cc2)c2cc(Cl)ccc21	0.3	-1.9	-1.0	34.3*	7.2	-4.0
CC(=O)O[C@@]12CO[C@@H]1C[C@H](OC1OCC(O)C(O)C1O)[C@@]1(C)C(=O)[C@H](O)C3=C(C)[C@@H](OC(=O)[C@H](O)[C@@H](NC(=O)c4ccccc4)c4ccccc4)C[C@@](O)([C@@H](OC(=O)c4ccccc4)C12)C3(C)C (stereo partly specified)	4.7	8.2	-0.1	37.5*	6.8	2.3
COc1ccc2[nH]c(C)c(CCNCc3ccccc3F)c2c1	/	/	/	/	/	7.8
COC(=O)C1=C(c2ccccc2OCc2ccccc2)C[C@@H]2CC[C@H]1N2C(=O)NC1CCN(Cc2ccccc2)CC1	-23.6	4.6	-0.3	59.5*	-20.5	-1.3
N#CC1(c2ccccc2)CCN(C2CC(=O)N(c3ccc(F)cc3)C2=O)CC1 (stereo unspecified)	-4.9	4.9	0.8	-16.0	30.9*	-11.1
c1ccc2cc(CC3=NCCN3)ccc2c1	-6.9	0.7	11.5	-16.3	5.7	7.8
CN1CCc2cc(O)cc3c2[C@H]1Cc1ccc(O)c(O)c1-3	100.9*	105.7*	/	/	/	3.3
S=C(NCCc1ccccc1)N1Cc2ccccc2-n2nncc2C1	-10.1	-8.0	/	/	/	-36.4*
COc1ccc(C(C#N)C(C)=O)cc1 (stereo unspecified)	/	/	/	/	/	11.0
Cc1cccc(OCC(=O)N2CCN(Cc3ccncc3)CC2)c1	-17.2	-1.5	0.2	-3.2	7.4	?
Cc1ccc(C2SCC(=O)Nc3c2c(=O)[nH]n3C2CCOC(C)(C)C2)cc1 (stereo unspecified)	-21.3	-2.6	-0.7	37.0*	3.4	-8.9
CN1CCc2cccc(Cl)c2CC1	-31.9	-0.8	0.8	52.6*	-18.5	0.1
Oc1cc2c(cc1CN1CCN(c3ccccc3)CC1)CCC2	-39.7	-0.7	-0.1	72.9*	-22.6	0.9
COc1ccccc1OCC#CCN1CCCC(C)C1 (stereo unspecified)	3.9	-5.1	0.3	57.5*	-37.6	-19.5
CN1CCN(Cc2nc3ccccc3n2C)CC1	3.7	-2.7	2.2	-2.8	3.2	0.8
Cc1ccc(C)c(NC(=O)c2cn(Cc3ccccc3)nn2)c1	/	/	/	/	/	7.3
CC(NC(C)c1ccc(Cl)cc1)C(=O)c1c[nH]c2ccccc12 (stereo unspecified)	/	/	/	/	/	4.3
Cn1cc(C(=O)OCC(=O)NC2CCCCC2)c2ccccc21	-1.4	-6.1	0.4	39.1*	3.2	-13.1
CCCCNC(=O)NC(=O)CCl	/	/	/	/	/	7.9
COc1cc2c(cc1O)C[C@H]1c3c(cc(O)c(OC)c3-2)CCN1C	-31.7	-0.4	1.1	-1.0	-17.4	0.8
CN(CCOc1ccc(C=C2C(=O)NC(=O)NC2=O)cc1)c1ccccn1	-5.2	-5.1	2.5	-4.7	7.2	-32.3*
O=C(Nc1ccccc1)c1cn(Cc2ccccc2)nn1	/	/	/	/	/	-2.1
CC(C)(c1ccccc1)c1ccc(O)c(C(C)(C)c2ccccc2)c1	/	/	/	/	/	17.5
CCC1(c2ccccc2)C(=O)N(C)C(=O)N(C)C1=O	-5.7	1.6	0.6	34.0*	-14.9	-2.4
COC(=O)C1=CCCN(C)C1	1.9	1.1	31.5*	-6.9	-11.8	-1.8
SMILES	D2 PAM-1	D2 ag-1	D2 ag-2	D2 antagonist	D2 PAM-2	LDHA inh
Nc1ccc2ccc3cccc[n+]3c2c1	4.2	-0.9	31.1*	1.4	2.7	27.6
Cc1ccc(O)c(CN2CCN(c3ccccc3)CC2)c1	-42.8	-3.2	4.7	38.4*	-23.5	-2.9
Cc1ccc2c(c1)C1CN(C)CCC1N2C(=O)/C(C#N)=C/c1ccc2c(c1)OCO2 (stereo unspecified)	-5.5	-1.5	-0.2	47.7*	-9.5	-1.9
Clc1cccc(N2CCNCC2)c1Cl	-4.0	-0.6	1.6	35.0*	-26.1	-5.5
COc1ccccc1CNCCc1c[nH]c2ccccc12	/	/	/	/	/	-3.4
N#Cc1ccccc1CN1CCN(c2ccccc2)CC1	/	/	/	/	/	2.2
OC(CCNCCc1c[nH]c2ccccc12)C(F)(F)Cl (stereo unspecified)	3.0	-4.4	14.3	52.7*	-42.6	-7.8
O=C1NC(=O)C(=Cc2ccccc2Oc2ccc(F)cc2)C(=O)N1	-36.5	-4.3	-0.4	12.2	4.2	-40.2*
Cc1cc(C)cc(N2C(=O)NC(=O)C3(Cc4cc(C)ccc4N(C)C3)C2=O)c1 (stereo unspecified)	/	/	/	/	/	9.6
Clc1ccc(-c2ccc(CNC3CN4CCC3CC4)o2)c(Cl)c1 (stereo unspecified)	/	/	/	/	/	2.3
CCc1ccc2[nH]c(C)c(CCN)c2c1	/	/	/	/	/	-2.1
c1ccc(-c2cc(-c3ccccc3)[n+](-c3ccccc3)c(-c3ccccc3)c2)cc1	22.9	14.1	/	/	/	-9.9
CC/C(=N\Nc1cccc2ccccc12)c1c(O)[nH]c(=O)[nH]c1=O	54.6*	?	0.6	-5.8	7.7	25.8
Oc1cc2c(cc1CN1CCN(c3ccc(F)cc3)CC1)OCO2	-23.2	-0.8	0.8	57.8*	-20.7	24.4
CC(C)NC(C)C(=O)c1ccc2ccccc2c1 (stereo unspecified)	-19.7	-12.3	-0.9	46.0*	18.7	0.0
CN1CC[C@]2(c3cccc(O)c3)Cc3nc4ccccc4cc3C[C@H]2C1	/	/	-1.1	40.5*	-7.4	/
Cc1ccc(CN2C3CCCC2CC(NC(=S)NCc2ccccc2)C3)cc1 (stereo unspecified)	-1.7	-1.3	1.0	104.4*	-29.7	-3.3
N#CC(C#N)=Cc1ccc(O)c(O)c1	-4.9	-3.7	0.9	-22.1	8.9	-2.6
O=C1c2ccccc2-c2cc3ccccc3cc21	-7.1	-0.1	/	/	/	-6.4
CN(C)c1ccc(-[n+]2c(-c3ccccc3)cc(-c3ccccc3)cc2-c2ccccc2)cc1	-15.6	-0.4	-0.8	0.4	-2.6	-5.2
CCOC(=O)C1=C(C)OC(N)=C(C(=O)OC)C12C(=O)Nc1cc(Br)ccc12 (stereo unspecified)	/	/	/	/	/	38.5
Oc1ccc(C2N(O)C3CCCCC3N2O)cc1 (stereo unspecified)	/	/	/	/	/	-4.6
CN1CC(C(=O)c2ccc(Cl)cc2)C(c2ccc(N(C)C)cc2)C1 (stereo unspecified)	-18.3	-4.8	-0.2	-6.8	-10.0	-0.9
O=c1c2ccccc2nc(/C=C/c2ccc(F)cc2)n1-c1ccccn1	-4.2	-4.3	0.3	-16.7	7.1	0.1
Cc1ccc(S(=O)(=O)Oc2ccccc2C=C2C(=O)NC(=O)NC2=O)cc1	-23.2	-3.0	/	/	/	-11.0
CCN1CCN(c2ccc(NC(C)=O)cc2Cl)CC1	-4.8	-4.4	-0.3	41.6*	8.7	0.4
COc1ccc(C(CNC(=O)c2ccc3c(c2)CCC3)N(C)C)cc1 (stereo unspecified)	-17.0	-3.6	-0.8	79.5*	-27.9	-7.1
CC1(C)Cc2c(sc3c2C(=O)NC(c2cccnc2)N3)CO1 (stereo unspecified)	-4.2	-2.7	0.6	69.5*	/	-1.0
COCCCn1c(N)c(C(=O)OC(C)COC)c2nc3ccccc3nc21 (stereo unspecified)	-10.5	-3.6	-0.8	42.5*	-2.4	1.2
CN1CC(C(=O)c2ccc(F)cc2)C(c2ccc(F)cc2)C1 (stereo unspecified)	-28.5	-7.9	0.6	99.9*	-46.2	-10.2
